Among all 5,500 compounds or so, about 2,000 (36%) were called active. Not shown: some 18% with an inconclusive outcome. No stated cut-off is given here; in the data, active means normalized growth mostly below about 0.91 (no sharp cut-off); inconclusive means no clear call, values can overlap the other calls; inactive means mostly above about 0.92. Some of the results follow.
Experiment: chemical genetic growth profiling, strain panel (AID 1159580);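 further: tested at 20 µM; growth read once vehicle control cultures reached saturation at 30 °C; 1 = growth at the plate median or of vehicle wells; lower values mean less growth of the strain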
Conditions: growth OD
[1] = S. cerevisiae deletion strains, locus YBR229C, strain ROT2, active compounds read low
[2] = S. cerevisiae deletion strains, locus YDL101C, strain DUN1, active compounds read low
[3] = S. cerevisiae deletion strains, locus YDR150W, strain NUM1, active compounds read low
[4] = S. cerevisiae deletion strains, locus YEL061C, strain CIN8, active compounds read low
[5] = S. cerevisiae deletion strains, locus YGR078C, strain PAC10, active compounds read low
[6] = S. cerevisiae deletion strains, locus YHR030C, strain SLT2, active compounds read low
[7] = S. cerevisiae deletion strains, locus YHR087W, strain rtc3, active compounds read low
[8] = S. cerevisiae deletion strains, locus YJL187C, strain SWE1, active compounds read low
[9] = S. cerevisiae deletion strains, locus YJR043C, strain POL32, active compounds read low
[10] = S. cerevisiae deletion strains, locus YJR075W, strain HOC1, active compounds read low
[11] = S. cerevisiae deletion strains, locus YKL190W, strain CNB1, active compounds read low
[12] = S. cerevisiae deletion strains, locus YLR039C, strain RIC1, active compounds read low
[13] = S. cerevisiae deletion strains, locus YLR058C, strain SHM2 (second series), active compounds read low
[14] = S. cerevisiae deletion strains, locus YLR085C, strain ARP6, active compounds read low
[15] = S. cerevisiae deletion strains, locus YLR262C, strain YPT6, active compounds read low
[16] = S. cerevisiae deletion strains, locus YML094W, strain GIM5, active compounds read low
[17] = S. cerevisiae deletion strains, locus YMR219W, strain ESC1, active compounds read low
[18] = S. cerevisiae deletion strains, locus YMR263W, strain SAP30, active compounds read low
[19] = S. cerevisiae deletion strains, locus YNL153C, strain GIM3, active compounds read low
[20] = S. cerevisiae deletion strains, locus YNL298W, strain CLA4 (second series), active compounds read low
[21] = S. cerevisiae deletion strains, locus YNL322C, strain KRE1, active compounds read low
[22] = S. cerevisiae deletion strains, locus YNR030W, strain Alg12, active compounds read low
[23] = S. cerevisiae deletion strains, locus YPL055C, strain LGE1, active compounds read low
[24] = S. cerevisiae deletion strains, locus YPL241C, strain CIN2, active compounds read low
[25] = S. cerevisiae deletion strains, locus YPR135W, strain CTF4, active compounds read low
[26] = S. cerevisiae deletion strains, locus YAR019C, strain CDC15, active compounds read low
[27] = S. cerevisiae deletion strains, locus YBL105C, strain PKC1, active compounds read low
[28] = S. cerevisiae deletion strains, locus YBR135W, strain CKS1, active compounds read low
[29] = S. cerevisiae deletion strains, locus YBR136W, strain MEC1, active compounds read low
[30] = S. cerevisiae deletion strains, locus YBR160W, strain CDC28, active compounds read low
[31] = S. cerevisiae deletion strains, locus YDL017W, strain CDC7, active compounds read low
[32] = S. cerevisiae deletion strains, locus YDL028C, strain MPS1, active compounds read low
[33] = S. cerevisiae deletion strains, locus YDL108W, strain KIN28, active compounds read low
[34] = S. cerevisiae deletion strains, locus YDL132W, strain cdc53, active compounds read low
[35] = S. cerevisiae deletion strains, locus YDL214C, strain PRR2, active compounds read low
[36] = S. cerevisiae deletion strains, locus YDR052C, strain DBF4, active compounds read low
[37] = S. cerevisiae deletion strains, locus YDR054C, strain cdc34, active compounds read low
[38] = S. cerevisiae deletion strains, locus YDR226W, strain ADK1, active compounds read low
[39] = S. cerevisiae deletion strains, locus YDR477W, strain SNF1, active compounds read low
[40] = S. cerevisiae deletion strains, locus YER123W, strain YCK3, active compounds read low
[41] = S. cerevisiae deletion strains, locus YER133W, strain GLC7, active compounds read low
[42] = S. cerevisiae deletion strains, locus YFL009W, strain cdc4, active compounds read low
[43] = S. cerevisiae deletion strains, locus YFL029C, strain CAK1, active compounds read low
[44] = S. cerevisiae deletion strains, locus YFR003C, strain YPI1, active compounds read low
[45] = S. cerevisiae deletion strains, locus YFR019W, strain FAB1, active compounds read low
[46] = S. cerevisiae deletion strains, locus YFR028C, strain CDC14, active compounds read low
[47] = S. cerevisiae deletion strains, locus YGR040W, strain KSS1, active compounds read low
[48] = S. cerevisiae deletion strains, locus YGR052W, strain FMP48, active compounds read low
[49] = S. cerevisiae deletion strains, locus YGR092W, strain DBF2, active compounds read low
[50] = S. cerevisiae deletion strains, locus YHR079C, strain IRE1, active compounds read low
[51] = S. cerevisiae deletion strains, locus YHR082C, strain KSP1, active compounds read low
[52] = S. cerevisiae deletion strains, locus YHR205W, strain SCH9, active compounds read low
[53] = S. cerevisiae deletion strains, locus YIL147C, strain SLN1, active compounds read low
[54] = S. cerevisiae deletion strains, locus YJL095W, strain BCK1, active compounds read low
[55] = S. cerevisiae deletion strains, locus YJL128C, strain PBS2, active compounds read low
[56] = S. cerevisiae deletion strains, locus YJL157C, strain FAR1, active compounds read low
[57] = S. cerevisiae deletion strains, locus YJR016C, strain ILV3, active compounds read low
[58] = S. cerevisiae deletion strains, locus YJR066W, strain TOR1 (second series), active compounds read low
[59] = S. cerevisiae deletion strains, locus YJR066W, strain TOR1, active compounds read low
[60] = S. cerevisiae deletion strains, locus YKL048C, strain ELM1, active compounds read low
[61] = S. cerevisiae deletion strains, locus YKL067W, strain YNK1, active compounds read low
[62] = S. cerevisiae deletion strains, locus YKL101W, strain HSL1, active compounds read low
[63] = S. cerevisiae deletion strains, locus YKL193C, strain SDS22, active compounds read low
[64] = S. cerevisiae deletion strains, locus YKL203C, strain TOR2, active compounds read low
[65] = S. cerevisiae deletion strains, locus YLR113W, strain HOG1, active compounds read low
[66] = S. cerevisiae deletion strains, locus YLR133W, strain CKI1, active compounds read low
[67] = S. cerevisiae deletion strains, locus YLR403W, strain SFP1, active compounds read low
[68] = S. cerevisiae deletion strains, locus YML070W, strain DAK1, active compounds read low
[69] = S. cerevisiae deletion strains, locus YMR001C, strain CDC5, active compounds read low
[70] = S. cerevisiae deletion strains, locus YMR205C, strain PFK2 (second series), active compounds read low
[71] = S. cerevisiae deletion strains, locus YMR277W, strain FCP1, active compounds read low
[72] = S. cerevisiae deletion strains, locus YNL006W, strain LST8, active compounds read low
[73] = S. cerevisiae deletion strains, locus YNL020C, strain ARK1, active compounds read low
[74] = S. cerevisiae deletion strains, locus YNL161W, strain CBK1, active compounds read low
[75] = S. cerevisiae deletion strains, locus YNL183C, strain NPR1, active compounds read low
[76] = S. cerevisiae deletion strains, locus YNL207W, strain RIO2, active compounds read low
[77] = S. cerevisiae deletion strains, locus YNL222W, strain SSU72, active compounds read low
[78] = S. cerevisiae deletion strains, locus YNL307C, strain MCK1 (second series), active compounds read low
[79] = S. cerevisiae deletion strains, locus YOL078W, strain AVO1, active compounds read low
[80] = S. cerevisiae deletion strains, locus YOL136C, strain PFK27, active compounds read low
[81] = S. cerevisiae deletion strains, locus YOR061W, strain CKA2, active compounds read low
[82] = S. cerevisiae deletion strains, locus YOR119C, strain RIO1, active compounds read low
[83] = S. cerevisiae deletion strains, locus YOR231W, strain MKK1, active compounds read low
[84] = S. cerevisiae deletion strains, locus YOR329C, strain SCD5, active compounds read low
[85] = S. cerevisiae deletion strains, locus YPL031C, strain PHO85, active compounds read low
[86] = S. cerevisiae deletion strains, locus YPL153C, strain RAD53, active compounds read low
[87] = S. cerevisiae deletion strains, locus YPL204W, strain HRR25, active compounds read low
[88] = S. cerevisiae deletion strains, locus YPL209C, strain IPL1, active compounds read low
[89] = S. cerevisiae deletion strains, locus YPL256C, strain CLN2, active compounds read low
[90] = S. cerevisiae deletion strains, locus YPR025C, strain CCL1, active compounds read low
[91] = S. cerevisiae deletion strains, locus YPR106W, strain ISR1, active compounds read low
[92] = S. cerevisiae deletion strains, locus YPR111W, strain DBF20, active compounds read low
[93] = S. cerevisiae deletion strains, strain NNK1, active compounds read low
[94] = S. cerevisiae deletion strains, strain TSCII, active compounds read low

Measured: normalized growth

CCOC(=O)c1c[nH]c2c(F)cccc2c1=O
inactive: [1] 1 | S. cerevisiae deletion strains, locus YCL061C, strain MRC1, active compounds read low 0.985 | [2] 0.963 | [3] 0.963 | [4] 1.04 | [5] 0.982 | [6] 1.03 | [7] 1.02 | [8] 1.01 | [9] 0.988 | [10] 0.973 | [11] 0.993 | [12] 1.06 | [13] 1.01 | [14] 1.03 | [15] 1.04 | [16] 1.02 | [17] 0.997 | [18] 1.01 | [19] 0.973 | [20] 0.981 | [21] 0.996 | [22] 0.978 | [23] 1.02 | [24] 0.962 | [25] 0.985 | S. cerevisiae strains, strain wild type, active compounds read low 0.989

CCOC(=O)c1cnc(-c2ccccn2)[nH]c1=O
active: [40] 0.453 | [6] 0.734 | [50] 0.426 | [54] 0.432 | [65] 0.487 | [83] 0.413 | [89] 0.464
inactive: [26] 0.933 | [27] 0.955 | [28] 0.932 | [29] 0.94 | [30] 0.934 | [31] 0.957 | [32] 0.94 | [2] 0.955 | [33] 0.943 | [34] 0.948 | [35] 0.825 | [36] 0.952 | [37] 0.899 | [38] 0.935 | [39] 0.85 | [41] 0.856 | [42] 0.907 | [43] 0.932 | [44] 0.947 | [45] 0.819 | [46] 0.937 | [47] 0.866 | [48] 0.69 | [49] 0.638 | [51] 0.839 | [52] 0.965 | [53] 0.935 | [55] 1.01 | [56] 0.743 | [57] 0.934 | [58] 0.741 | [59] 0.652 | [60] 0.927 | [61] 0.818 | [62] 0.871 | [63] 0.917 | [64] 0.901 | [66] 0.834 | [67] 0.785 | [68] 0.744 | [69] 0.934 | [70] 0.848 | [71] 0.922 | [72] 0.966 | [73] 0.833 | [74] 0.933 | [75] 0.603 | [76] 0.926 | [77] 0.921 | [78] 0.759 | [79] 0.92 | [80] 0.752 | [81] 0.835 | [82] 0.863 | [84] 0.948 | [85] 0.82 | [86] 0.759 | [87] 0.773 | [88] 0.946 | [90] 0.953 | [91] 0.944 | [92] 0.939 | [93] 0.932 | [94] 0.916

CCOC(=O)c1cnc(SCC(=O)c2ccc(Cl)cc2Cl)[nH]1
inactive: S. cerevisiae deletion strains, locus YAL013W, strain DEP1, active compounds read low 1 | [1] 1 | [2] 1 | [3] 1.02 | [4] 1.03 | [5] 1.02 | [6] 0.936 | [7] 1.01 | [8] 1.03 | [9] 0.999 | [10] 1 | [11] 0.993 | [12] 0.934 | [13] 1.01 | [14] 1.06 | [15] 0.914 | [16] 1.01 | [17] 1.01 | [18] 0.938 | [19] 1 | [20] 1.04 | [21] 1.01 | [22] 0.988 | [23] 1.08 | [24] 1.01 | [25] 0.851

CC(C)Sc1c(Cl)cccc1NC(=O)Nc1cccc(C(F)(F)F)c1
inactive: [26] 0.981 | [27] 0.977 | [28] 0.972 | [29] 0.978 | [30] 0.981 | [31] 0.984 | [32] 0.979 | [2] 0.98 | [33] 0.972 | [34] 0.975 | [35] 0.927 | [36] 0.979 | [37] 0.97 | [38] 0.965 | [39] 0.916 | [40] 0.888 | [41] 0.945 | [42] 0.99 | [43] 0.976 | [44] 0.974 | [45] 0.918 | [46] 0.974 | [47] 0.908 | [48] 1.04 | [49] 0.94 | [50] 0.953 | [51] 0.96 | [52] 0.891 | [53] 0.979 | [54] 0.887 | [55] 0.956 | [56] 0.946 | [57] 0.984 | [58] 0.943 | [59] 0.912 | [60] 0.946 | [61] 0.914 | [62] 0.937 | [63] 0.975 | [64] 0.947 | [65] 0.908 | [66] 0.922 | [67] 0.953 | [68] 0.929 | [69] 0.977 | [70] 0.936 | [71] 0.973 | [72] 0.98 | [73] 0.926 | [74] 0.983 | [75] 0.918 | [76] 0.982 | [77] 0.97 | [78] 0.876 | [79] 0.966 | [80] 0.93 | [81] 0.957 | [82] 0.995 | [83] 0.946 | [84] 0.98 | [85] 0.905 | [86] 0.911 | [87] 0.896 | [88] 0.976 | [89] 0.861 | [90] 0.979 | [91] 0.976 | [92] 0.974 | [93] 0.97 | [94] 0.992
active: [6] 0.773
